DAX1 StAR inh – DAX1 (NR0B1) inhibition, primary screen; hit rate 1.1% among 370,000; inhibition, % at 6.8 µM; HEK293T StAR-luciferase reporter, SF-1/DAX-1 repression relief;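 active means inhibition above the mean over all tested compounds plus 3 SD, cut at about 3.6% in these data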;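 further: 0% = DAX-1 cells with DMSO and 100% = cells lacking DAX-1 with DMSO; higher inhibition means more luminescence from relief of DAX-1 repression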
ssDAF12 agonist – activates DAF-12 receptor from parasite S. stercoralis; HEK293 ssDAF-12/GRIP1 lit1-tk-luc reporter, luminescence; % of 3 µM dafachronic acid response; activation, % at 6.8 µM; hit rate 1% among 370,000; AID 652126;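 active means activation above the mean over all tested compounds plus 3 SD, cut at about 0.9% in these data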;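 further: 0% = DMSO-only wells and 100% = 3 µM delta7-dafachronic acid wells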
SMARCA2 activ – SMARCA2 function activation, primary screen | MG213 cells, MMTV-luciferase reporter, dexamethasone, overnight | activation, % at 9.1 µM | hit rate 1% among 370,000; in the data active means activation above about 7.8%;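 further: 0% = vehicle wells and 100% = reference activator wells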
hcDAF12 agonist – activates DAF-12 receptor from parasite H. contortus | hit rate 1.4% among 370,000 | HEK293 hcDAF-12 lit1-tk-luc reporter, luminescence; 0% DMSO, 100% Δ7-dafachronic acid | activation, % at 6.8 µM;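 active means activation above the mean of all tested compounds plus 3 SD, cut at about 5.5% in these data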;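 further: 100% = response to 3 µM Δ7-dafachronic acid high control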
hgDAF12 agonist – agonists of H. glycines DAF-12 nuclear receptor; HEK293 GAL4-hgDAF12 UAS-luciferase reporter, agonist luminescence; normalized to butyrate control; hit rate 1.8% among 370,000; activation, % at 6.8 µM;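 active means activation above a cutoff set at the mean of all screened compounds plus 3 SD, cut at about 10% in these data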;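 further: 0% = DMSO wells and 100% = sodium butyrate wells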
LXR ag – activates human LXR-beta, counter-screen for hcDAF-12 agonists; shares compounds with hcDAF12 agonist; HEK293 Gal4-LXR tk-luc reporter, luminescence, 24 h; normalized: DMSO 0%, positive control 100%; activation, % at 6.8 µM; 3,400 tested, under 10 active; AID 743027;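 active means mean percent activation of the reporter above a cutoff set as the average over tested compounds plus their standard deviation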
Target sequence (P55055 whole entry, looked up, the tested form may be a part): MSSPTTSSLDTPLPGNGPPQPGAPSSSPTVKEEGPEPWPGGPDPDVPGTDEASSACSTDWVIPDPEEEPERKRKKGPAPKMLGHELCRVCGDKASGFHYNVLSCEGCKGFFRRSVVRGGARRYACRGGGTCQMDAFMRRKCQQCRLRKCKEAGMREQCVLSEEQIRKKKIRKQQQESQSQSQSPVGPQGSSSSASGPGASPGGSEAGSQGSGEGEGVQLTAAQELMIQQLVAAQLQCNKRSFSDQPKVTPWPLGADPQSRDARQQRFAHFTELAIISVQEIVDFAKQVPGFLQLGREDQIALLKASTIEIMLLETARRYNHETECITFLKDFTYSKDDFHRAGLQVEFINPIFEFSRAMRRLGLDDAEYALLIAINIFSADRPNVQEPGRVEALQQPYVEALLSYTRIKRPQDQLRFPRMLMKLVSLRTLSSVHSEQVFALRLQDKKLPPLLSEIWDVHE
hcDAF12 conf – hcDAF-12 agonism, confirmation assay; HEK293 hcDAF-12 lit1-tk-luc reporter, luminescence; % of Δ7-dafachronic acid response; activation, % at 6.8 µM; shares compounds with hcDAF12 agonist; hit rate 61% among 3,400;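 active means mean activation across triplicate tests above the threshold derived from the earlier primary screen, cut at about 5.5% in these data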;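 further: 0% = DMSO only wells and 100% = 3 µM Δ7-dafachronic acid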
* marks the source's active call; other numbers are inactive results; . = no result given. Only some compounds are listed: those with a hit (about 4.2% of all), similar ones and a draw of the others.

SMILES	DAX1 StAR inh	ssDAF12 agonist	SMARCA2 activ	hcDAF12 agonist	hgDAF12 agonist	LXR ag	hcDAF12 conf
CCOC(=O)N1CCN(c2c(N3CCN(C(=O)OCC)CC3)c(=O)c2=O)CC1	0	-1	0	-1	0	.	.
O=C1CN(C(=O)COC(=O)c2cc(Cl)ccc2[N+](=O)[O-])c2ccccc2N1	0	-1	-2	-1	2	.	.
CCCCCCCCN1C(=O)[C@@H](CC(=O)NCC23CC4CC(CC(C4)C2)C3)C[C@@]2(C(=O)OC)C1=C[C@H](COCc1ccccc1)O[C@@H]2C	0	-1	-1	1	2	.	.
COc1cc(SC)ccc1C(=O)Nc1ccccc1	2	0	3	7.7*	9	1	8.3*
Cc1cc2ccccc2n1CCNC(=O)c1ccc(Br)o1	3	0	0	8.0*	2	0	-1
O=C1C=C(Nc2ccc(O)cc2)C(=O)c2ccccc21	-1	1	3	8.8*	7	1	6.6*
CN1CCN(NC(=O)c2cccc(S(=O)(=O)N3CCCCCC3)c2)CC1	0	-2	-2	-1	0	.	.
Brc1ccc(-c2nc(N/N=C/c3cccnc3)c3ccccc3n2)cc1	1	1.6*	7	11*	13*	2	14*
Cc1c(C(=O)OCC(=O)Nc2ccc(N3CCOCC3)cc2)oc2ccccc12	0	-1	3	1	-1	.	.
N#C/C(=C/c1ccc([N+](=O)[O-])cc1)C(=O)Nc1ccccc1O	0	0	7	11*	6	0	5
O=C(Nc1ccccc1)OCC1CCCN2CCCCC12 (stereo unspecified)	0	0	0	1	1	.	.
Clc1cccc(CN2CCc3c([nH]c4ccccc34)C2)c1Cl	0	-1	-2	7.0*	1	0	-1
CCCCOc1ccc(NC(=O)Nc2nnc(C)s2)cc1	1	1.1*	-1	8.5*	0	0	4
CCc1cccc(NC(=S)Nc2cccc3ccccc23)c1	-1	0	3	7.4*	2	0	5.9*
CCN(Cc1ccncc1)C(=O)c1cc(COc2ccc(C)c(C)c2)on1	-4	-1	0	-2	0	.	.
CCS(=O)(=O)c1ccc(O)c(NC(=O)COc2ccc(C)cc2)c1	0	-2	5	-3	-3	.	.
N#C/C(=C\c1ccc[nH]1)C(=O)Nc1ccccc1Cl	3	1.2*	1	11*	5	1	12*
O=C(Cc1ccccc1)NC1CCCCN(Cc2cccc(Cl)c2)C1=O (stereo unspecified)	1	-2	-6	-2	3	.	.
COc1ccc(CNC(=O)c2c(N)[nH]c(C(=O)c3ccccc3)c2-c2ccc3ccccc3c2)cc1OC	-2	-1	-1	-3	3	.	.
O=C(N/N=C1\C2CN3CCN(C2)CC1(c1ccccc1)C3)c1ccc(F)cc1	1	-2	3	-1	10	.	.
O=C(Nc1sc2c(c1C(=O)O)CCCCC2)c1ccco1	3	0	2	5	3	.	.
COc1cc2c(cc1NC(=O)CSc1nnc(-c3cccnc3)n1-c1ccc(Br)cc1)oc1ccccc12	0	-1	1	0	3	.	.
O=C(Nc1c(-c2ccc(F)c(F)c2)nc2ncccn12)C1CC1	-1	-1	-2	-1	-3	.	.
COc1ccc(-c2cn3nc4c(nc3n2)CCCC4)cc1	1	0	3	2	5	.	.
CCCCCCCCN1C(=O)[C@@H](CC(=O)NCc2ccc(OC)c(OC)c2)C[C@@]2(C(=O)OC)C1=C[C@H](C(C)(C)C)O[C@@H]2C	0	-1	-8	-1	0	.	.
SMILES	DAX1 StAR inh	ssDAF12 agonist	SMARCA2 activ	hcDAF12 agonist	hgDAF12 agonist	LXR ag	hcDAF12 conf
Fc1ccccc1-c1nc(-c2ccc(Br)o2)no1	3	2.3*	4	17*	21*	2	17*
C=CCn1c(COc2ccc(CC)cc2)nnc1SC/C(O)=C(\C#N)c1nc2ccccc2[nH]1	0	0	1	8.2*	2	0	6.1*
O=C(COC(=O)c1cc(Cl)ccc1Cl)NC1CCCC1	0	-1	-1	1	2	.	.
CN[C@H]1C[C@H]2c3[nH]c4ccccc4c3CCN2C(=O)[C@H]1[C@H](C)O	2	0	-3	8.1*	4	0	3
CC1=NN(c2ccc(C)cc2)C(=O)/C1=C\c1ccc(Br)s1	0	0	0	9.5*	0	0	5
CN(C)C(/C=C/Nc1cccc([N+](=O)[O-])c1)=C(C#N)C#N	0	1	2	-1	3	.	.
Cc1ccc(S(=O)(=O)N2CCN(C(=O)c3ccccn3)CC2)c(C)c1	1	-1	1	0	1	.	.
COCCCNC(=O)c1nnn2c1nc(N)c1cc(Cl)ccc12	2	-1	-1	0	1	.	.
COCCCNC(=O)C[C@H]1C[C@@]2(C(=O)OC)C(=C[C@H](C3CCCC3)O[C@@H]2C)N(Cc2cccc3ccccc23)C1=O	-1	-1	-2	-4	-1	.	.
Cc1ccc2oc(C(=O)N(C)Cc3ccc(C)o3)c(C)c2c1	0	-1	-1	-3	2	.	.
CNC(=O)NC(=O)C(OC(=O)CCNS(=O)(=O)c1ccccc1)c1ccccc1 (stereo unspecified)	0	0	1	7.2*	1	0	1
COc1ccc(-c2cc(-c3ccccc3)no2)cc1	4.0*	0.9*	4	11*	11*	2	11*
O=C(Nc1ccccc1O)c1ccc([N+](=O)[O-])cc1	1	1.4*	-2	7.0*	6	0	3
COc1cccc(N2CC(C(=O)Nc3nnc(SCC(=O)Nc4ccc(NC(C)=O)cc4)s3)CC2=O)c1 (stereo unspecified)	-1	-1	3	-1	0	.	.
O=C(Nc1ccc2[nH]c(=O)[nH]c2c1)Nc1ccc(F)cc1F	0	-2	0	-2	-2	.	.
O/C(=C\c1nc2ccccc2[nH]1)c1cccs1	1	1.0*	2	8.5*	12*	0	8.1*
C/C(=N\N1CCN(C2c3ccccc3-c3ccccc32)CC1)c1cccnc1	0	-1	1	-2	2	.	.
